D1 potentiator: human D1 dopamine receptor positive modulation | P21728 | HEK293 TREx D1 cells, calcium flux, dopamine EC20 potentiation | potentiation, % at 10 µM | hit rate 0.036% among 360,000; in the data active means potentiation above about 30%; further: 0% is about no effect
Target sequence (P21728 whole entry, looked up): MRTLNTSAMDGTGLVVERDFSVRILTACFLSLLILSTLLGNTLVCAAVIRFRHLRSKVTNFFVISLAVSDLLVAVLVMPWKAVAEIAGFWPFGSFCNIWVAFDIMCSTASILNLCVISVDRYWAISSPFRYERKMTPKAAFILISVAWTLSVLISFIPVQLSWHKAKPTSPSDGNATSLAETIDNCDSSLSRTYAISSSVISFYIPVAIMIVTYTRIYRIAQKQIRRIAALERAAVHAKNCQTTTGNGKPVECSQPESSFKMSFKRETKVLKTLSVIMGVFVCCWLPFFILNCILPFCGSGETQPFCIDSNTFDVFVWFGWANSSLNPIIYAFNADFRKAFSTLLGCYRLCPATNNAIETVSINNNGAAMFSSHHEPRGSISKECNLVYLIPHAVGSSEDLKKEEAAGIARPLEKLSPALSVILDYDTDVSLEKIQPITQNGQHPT
DRD3 agonist: activates the human D3 dopamine receptor | P35462 | D3R DiscoveRx beta-arrestin cells, luminescence, 90 min | max activation, % | hit rate 0.58% among 410,000 | AID 652048; in the data active means max activation above about 30%; further: 0% is about no effect
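Agonist-mode cell screen: cells plated at 1500/well and incubated overnight at 37 °C, then exposed to library compounds for 90 min at 37 °C. Detection reagent was added for 30–60 min at room temperature, and luminescence was read.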
DRD3 antagonist: D3 dopamine receptor (human) antagonism | D3R cells, DiscoveRx beta-arrestin luminescence, antagonist mode; stronger effect = lower value | max response, negative = inhibition, % | hit rate 2.5% among 360,000; in the data active means max response below about -50%; inconclusive means no clear call, values can overlap the other calls; further: on the % scale 0 is the no-effect control and ±100 the full control effect
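Cells expressing the human receptor were seeded at 1500 cells/well, incubated overnight at 37 degrees C in 5% CO2, then exposed to library compounds with dopamine controls for 90 minutes at 37 degrees C before luminescent detection.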
D1 agonist: agonists of human D1 dopamine receptor; AID 504660; HEK293 T-REx D1 cells, calcium flux, agonist mode; activation, % at 2 µM; hit rate 1% among 360,000; in the data active means activation above about 30%; further: 0% is about no effect
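Agonism was scored from calcium flux recorded over 180 s (1 read/s) after pintool compound addition, following a 10-cycle baseline. Cells were inducible force-coupled HEK293 TREx D1, plated overnight at 30 C and loaded with no-wash calcium dye.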
D1 antag: blocks dopamine activation of the human D1 receptor. P21728. HEK293 TREx D1 cells, calcium flux, dopamine EC80; stronger effect = lower value. activity change, negative = inhibition, % at 10 µM. hit rate 3.2% among 360,000. AID 504652; in the data active means activity change below about -30%; further: on the % scale 0 is the no-effect control and ±100 the full control effect
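Using tetracycline-induced force-coupled D1 Hek293 cells and a calcium dye, signals were followed for 180 s after compound, then for 180 s after EC80 dopamine, to detect inhibitors.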
The depositor's hits bear a star; u = inconclusive; x = no result given; ! = not confirmed by another sample. Only some compounds are listed: those with a hit (about 6% of all), similar ones and a draw of the others.

SMILES	D1 potentiator	DRD3 agonist	DRD3 antagonist	D1 agonist	D1 antag
CNS(=O)(=O)c1cccc(C(=O)NCC(c2ccco2)N(C)C)c1 (centres undefined)	1	-3	6	0	-35*
O=C(CSc1nnc(-c2cnccn2)n1Cc1ccco1)c1ccccc1	-3	1	22	3	-8
CCOC(=O)c1cnc2ccc(OC(F)(F)F)cc2c1Nc1ccccc1C(=O)O	-4	31*	x	-1	0
O=C(CSc1nc(=O)n(CCN2CCOCC2)c2c1CCC2)Nc1ccccc1	0	-4	x	0	x
CC(C)OC(=O)c1c2c(n3ccccc13)C(=O)c1ccccc1C2=O	-8	23	51	254*	15
O=C(NC(=O)N1CCCc2ccccc21)c1ccccc1	2	5	3	0	-2
CC(C)Oc1ccc(C2CC(=O)N(Nc3ccc([N+](=O)[O-])cc3[N+](=O)[O-])C2=O)cc1 (centres undefined)	-7	-21	-51*	1	-1
COc1ccc(C(=O)NN/C=C/C(=O)c2ccc(Br)cc2)cc1	x	-11	-29	x	x
CC(=O)N(C1=C(O)c2ccccc2C(=O)C1=O)C1CCCCC1	-1	-31	-17	0	-38*
CCOC(=O)Cc1csc(NC(=O)CN(C)S(=O)(=O)c2cccc3cccnc23)n1	x	-4	-18	5	-46*
CC(=O)Nc1ccc(OCC(O)CN2CCN(c3cc(Cl)ccc3C)CC2)cc1 (centres undefined)	-8	-58	-10	18	3
Cc1ccc(C(C(=O)NCC2CCCO2)N(C(=O)c2snc(C(N)=O)c2N)c2ccccc2)o1 (centres undefined)	-2	25	60	-3	18
COc1ccc(C2C(C(=O)c3cccs3)=C(O)C(=O)N2c2nnc(C)s2)cc1OC (centres undefined)	-5	2	-10	77*	3
COc1ccccc1N1CCN(C(=O)c2ccc3[nH]c4c(c3c2)CC(C)CC4)CC1 (centres undefined)	-3	5	2	0	-57*
O=[N+]([O-])c1ccc2nc(-c3ccccc3[N+](=O)[O-])[nH]c2c1	-9	-9	-17	10	-39*
Cc1ccc(S(=O)(=O)Nc2nc3n(n2)C(c2ccc(Cl)cc2)C=C(c2ccccc2)N3)cc1 (centres undefined)	-1	15	x	11	19
C[C@@H](NC(=O)[C@H]1O[C@@H](n2cnc3c(N)ncnc32)[C@H](O)[C@@H]1O)c1cccc2ccccc12	x	-8	-25	x	x
OC(CN1CCN(c2ccccn2)CC1)Cn1c2ccc(Cl)cc2c2cc(Cl)ccc21 (centres undefined)	-1	45*	52	0	3
COc1c(C)cc(C(O)c2ncc(-c3ccccc3C(F)(F)F)[nH]2)cc1C (centres undefined)	x	-1	-2	x	x
CCc1ccc(-n2c(Cc3ccccc3)nnc2SCc2nc(-c3cccs3)no2)cc1	18	-11	x	84*	-37*
C[C@@H](O)[C@H]1C(=O)N2C(C(=O)O)=C([C@H]3CCCO3)S[C@H]12	x	-2	x	x	x
CCOc1ccc(S(=O)(=O)N2CCN(Cc3ccccc3)CC2)cc1	1	-6	-29	5	-39*
Cc1ccc(OCC(=O)NC2CCS(=O)(=O)C2)c(C)c1 (centres undefined)	-1	-2	-3	1	-20
CCOc1ccc(NC(=O)C2CCC(C)(C(=O)O)C2(C)C)cc1 (centres undefined)	-3	6	12	2	16
CN1CCc2cccc3c2[C@@H]1Cc1ccc(O)c(O)c1-3	-7	44*	-18	17	-58*
SMILES	D1 potentiator	DRD3 agonist	DRD3 antagonist	D1 agonist	D1 antag
COc1ccccc1-c1cc2nc(-c3ccccc3)cc(N3CCN(C(=O)c4ccoc4)CC3)n2n1	x	20	48	x	x
CCn1c(CC(=O)Nc2ccc(Cl)c(Cl)c2)nnc1SCc1ccc(C)cc1	-11	7	-93*	1	-1
CC1=C(C(=O)N2CCc3ccccc32)C2(CCC(C)CC2)OC1=O (centres undefined)	-8	1	20	2	-78*
COc1ccc(CNC(=O)Cn2c(=O)oc3cc(S(=O)(=O)N4CCCC4)ccc32)cc1	-1	8	3	11	-41*!
CCC(C)NC(=O)c1ccc(NS(=O)(=O)c2ccc3[nH]c(=O)[nH]c3c2)cc1 (centres undefined)	-3	6	21	1	-33*
COc1ccccc1Cc1nnc(NC(=O)C2CCN(C(=O)c3ccco3)CC2)s1	5	6	-16	4	14
CC1CN(C(=O)CCS(=O)(=O)c2ccccc2)CC(C)O1 (centres undefined)	-6	-14	6	2	0
COc1ccc(S(=O)(=O)/N=C2/C=CC(=O)C(C)=C2C)cc1	-9	7	-13	3	5
O=C(COc1ccccc1)Nc1ccc(NC(=O)c2ccco2)cc1	-3	-8	4	4	-73*
COCC(=O)N1CCCC(C)(C(=O)Nc2cccc(Oc3ccccc3)c2)C1 (centres undefined)	x	49*	-20	x	x
O=c1ccc2cc(S(=O)(=O)N3CCCC3)ccc2[nH]1	-2	4	x	0	-2
COc1ccccc1NC(=O)CSc1nnc2c3ccccc3n(C(C)C)c2n1	-2	12	x	1	-6
COc1cc(/C=C(\C#N)C(=O)NCCc2ccccc2)cc(OC)c1O	2	1	2	73*	16
Cc1cccc(NC(=S)NCCc2ccc3c(c2)OCCO3)c1C	-6	2	15	4	-46*
OC(c1cc(F)cc(Cl)c1)c1ncc(-c2ccccc2Cl)[nH]1 (centres undefined)	x	7	22	x	x
CCOC(=O)C1=CN(Cc2cccc(F)c2)S(=O)(=O)N(C)C1c1cccc(OC)c1 (centres undefined)	x	37*	29	x	x
COc1cccc(CNS(=O)(=O)c2cc3c(cc2Cl)NC(=O)CO3)c1	0	5	-9	2	-16
CCC(C)(C)N1CC(=O)N(Cc2ccccc2)C(c2ccc(OC)cc2)C1=O (centres undefined)	5	1	-52*	1	1
C=CCC[C@@H](Cc1ccc(F)cc1)C(=O)OC[C@@H](Cc1c[nH]c2ccccc12)NC(=O)[C@@H](CC=C)CC(=O)N(CCO)Cc1ccccc1	x	41*	129	x	x
CC(NC(=O)Cc1ccc(Br)cc1)c1ccccc1 (centres undefined)	1	-2	-9	0	2
O=C(NC1CC1)c1ccc(S(=O)(=O)NC2CCCCCC2)cc1	-5	17	16	5	-18
Cc1cc(NC(=O)CCC(=O)N(CC(=O)NCC2CCCO2)c2cccc(F)c2)no1 (centres undefined)	-3	7	5	-1	-10
Cc1oc2cc3oc(=O)c(CCC(=O)NC4CC4)c(C)c3cc2c1C	7	79*	78	2	-7
CCOC(=O)c1c(C)oc2ncnc(N3CCN(c4ccccc4F)CC3)c12	-4	0	x	2	13
Cc1ccc(C)c(N2CCN(C(=O)c3cnc4c(-c5ccccc5)c(C)nn4c3C)CC2)c1	-6	17	x	10	-8
O=C(Nc1cc(C(F)(F)F)ccc1Cl)C(O)Cc1ccccc1 (centres undefined)	-4	x	x	2	22

Screens as filed in PubChem.
